# Source: PubChem BioAssay (several laboratories)
# CCHF vOTU inh-1 = CCHFV vOTU protease inhibition; Pep-AMC fluorescence; inhibition, % at 11.5 µM; hit rate 0.55% among 370,000; AID 651958
# PfHsp40 rescue = rescue of PfHsp40-mediated yeast toxicity; S. cerevisiae expressing PfHsp40, growth rescue, ATP luminescence; growth rescue, % at 12.5 µM; hit rate 0.68% among 340,000; in the data active = growth rescue above about 28%, passing the limit was not always enough; inconclusive = no clear call, values can overlap the other calls;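 note: yeast W303a lacking pdr1 and pdr3 grown in galactose medium; growth measured after three days at 30 °C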
# Mtb betalactam = beta-lactam sensitization of Mtb H37Rv; M. tuberculosis H37Rv growth with meropenem, percent inhibition; inhibition, % at 25 µM; hit rate 0.27% among 330,000; AID 434955; call rule not given here;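 note: growth measured after seven days incubation then overnight dye step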
# RecA splice inh = Mtb RecA intein splicing inhibition. cell-free RecA intein splicing, fluorescence. AID 2221. inhibition, % (test concentration not listed). hit rate 0.75% among 290,000; in the data active = inhibition above about 30%; inconclusive = no clear call, values can overlap the other calls
# Mtb hypoxia inh = inhibitors of hypoxia-regulated fluorescent reporter in Mycobacterium tuberculosis. M. tuberculosis hypoxia-regulated fluorescent reporter, fluorescence. fluorescence inhibition, % (concentration not given with the values). hit rate 0.1% among 300,000; in the data active = fluorescence inhibition mostly above about 23%, no sharp cut-off; inactive = mostly below about 17%
# CCHF vOTU inh-2 = confirmation of CCHF virus vOTU protease inhibitors; shares compounds with CCHF vOTU inh-1; Recombinant CCHFV vOTU, Pep-AMC fluorescence; inhibition, % at 11.5 µM; hit rate 17% among 1,900; AID 686976
# A number is an active result; i = inactive; ? = inconclusive; nt = no result shown. This is a sample that favours compounds with a hit; in the whole collection about 1.7% have one here. Cut-off read from the data, not from the text of the source, unless noted: active = inhibition above about 30%; inactive = the rest.
SMILES,CCHF vOTU inh-1,PfHsp40 rescue,Mtb betalactam,RecA splice inh,Mtb hypoxia inh,CCHF vOTU inh-2
COc1ccccc1CC(=O)Nc1ccc(S(=O)(=O)N2CCN(C)CC2)cc1,39.7,i,i,i,i,i
Cc1ccc(-c2oc3ccccc3c(=O)c2O)cc1,i,i,i,i,nt,nt
O=C(O)Cn1cc(/C=N/NC(=O)c2cc3cc(Br)ccc3o2)c2ccccc21,31.5,i,i,i,nt,i
COc1ccc(OC)c(NC(=O)c2nc(S(=O)(=O)Cc3ccccc3)ncc2Cl)c1,i,i,i,i,nt,nt
O=C(COC(=O)Cc1ccccc1)Nc1ccc(SC(F)F)cc1,i,i,i,i,i,nt
CC(Nc1cccc2ccccc12)C(=O)N/N=C/c1ccccn1 (stereo unspecified),114.3,i,i,i,nt,i
C[C@@H]1CN(c2ccc(N3CCN(C(=O)OC(C)(C)C)C[C@@H]3C)cc2C#N)C[C@H](C)O1,41.0,nt,nt,nt,nt,i
CC(=O)Nc1ccc(S(=O)(=O)NC2=C(N3CCN(Cc4ccccc4)CC3)C(=O)c3ccccc3C2=O)cc1,i,i,i,i,i,nt
NC(=NO)c1cn(Cc2ccccc2Cl)c2ccccc12,nt,nt,nt,nt,i,nt
C[C@@H]1CN(C(=O)OC(C)(C)C)CCN1c1ccc(N2CC[C@H](O)C2)c(C#N)c1,48.2,nt,nt,nt,nt,i
Cc1ccc(C(O)c2ncc(-c3ccc(F)cc3)[nH]2)c(C)c1 (stereo unspecified),31.4,nt,nt,nt,nt,i
O=C(CNC(=O)Cc1ccccc1)NCC(=O)OCC(=O)c1cccc2ccccc12,31.0,i,i,i,i,i
O=C(Nc1cccc2ccccc12)C1CCN(C(=O)NCc2ccccc2)CC1,34.6,i,i,i,nt,i
CCN(CCO)c1ccc(N=Cc2c(O)n(C)c(=S)[nH]c2=O)cc1,31.9,nt,i,i,i,i
O=C(Cc1cc(=O)[nH][nH]1)NN=Cc1ccccc1[N+](=O)[O-],nt,nt,nt,nt,i,nt
O=c1oc2ccccc2c(O)c1/C=N/c1ncccn1,i,i,i,i,nt,nt
COCCCN1C(=O)C(CC(=O)NCCN2CCOCC2)CC(C(=O)N2CCOCC2)=C1C (stereo unspecified),39.4,nt,nt,nt,nt,i
O=C(Cn1nnc(-c2cccc(C(F)(F)F)c2)n1)NNS(=O)(=O)c1cccc(C(F)(F)F)c1,32.2,i,i,nt,i,i
CCOC(=O)C1CCN(Cc2ccc3ccccc3c2)CC1,i,i,i,i,i,nt
O=C(NC(=S)Nc1ccc(S(=O)(=O)Nc2nccs2)cc1)c1ccc(F)c(F)c1,42.1,i,i,i,i,i
CC(=O)c1ccc(NC(=S)Nc2cccc3cnccc23)cc1,39.0,i,i,i,i,81.5
O=C(NN=CC1C(c2ccccc2)C1(Cl)Cl)c1cccc(Br)c1 (stereo unspecified),nt,nt,nt,nt,i,nt
CC1=NN(c2ccccc2)C(=O)C1c1ccccc1 (stereo unspecified),i,i,i,i,i,nt
CC1CN=C(Nc2ccccc2)N1CC1CCCCCC1 (stereo unspecified),nt,nt,nt,nt,i,nt
COc1ccc2oc(=NO)c(C(=O)Nc3ccc(C)cc3)cc2c1,nt,nt,nt,nt,i,nt
SMILES,CCHF vOTU inh-1,PfHsp40 rescue,Mtb betalactam,RecA splice inh,Mtb hypoxia inh,CCHF vOTU inh-2
Cc1ccc(N2C(=O)CSC2=NC(=S)Nc2ccccc2)cc1,nt,nt,nt,nt,i,nt
COC(=O)C1=C(c2cccc(OC)c2OC)CC2CCC1N2C(=O)NC1CCCCC1 (stereo unspecified),nt,nt,nt,nt,i,nt
CCCCCCC[C@@H](C/C=C/CCC(=O)N(C)C/C(=C/Cl)C/C(=C\C(=O)N1C[C@H](O)CC1=O)OC)OC,31.2,53.7,i,nt,i,i
COC(=O)[C@]12C[C@H](CC(=O)NCc3cccc(C(F)(F)F)c3)C(=O)N(Cc3ccco3)C1=C[C@H](COCc1ccccc1)O[C@@H]2C,i,nt,nt,nt,nt,nt
COc1cc(C(=O)O[C@H]2CC(C)=CC[C@@]3(C)CC[C@@](O)(C(C)C)[C@H]23)ccc1O,38.0,i,i,i,i,i
CC(=O)OCC1OC(n2cc(F)c(=O)[nH]c2=O)C(OC(C)=O)C1OC(C)=O (stereo unspecified),i,i,i,i,i,nt
CC1CCCCCCCCC(=O)OCCN(C(=O)OC(C)(C)C)C(C)CCCCCCCCC(=O)OCCN1C(=O)OC(C)(C)C (stereo unspecified),nt,nt,nt,nt,i,nt
Cc1c(C(=O)O)cccc1-c1ccc(C=O)o1,36.4,i,i,i,i,i
O=C(COc1ccc(Cl)cc1Cl)NN=CC1CC=CCC1 (stereo unspecified),nt,nt,nt,nt,i,nt
CCCCCCN1C[C@H](n2cc(COC(=O)c3ccccc3)nn2)[C@@H](O)C[C@@H]1c1ccc(Cl)cc1,32.4,nt,nt,nt,nt,i
CCCc1ccc(-c2cc(NC(=O)Cc3c(C)[nH]c4ccccc34)ccc2N(C)c2cccnc2)cc1,39.5,nt,nt,nt,nt,i
